Laboratory results taken from PubChem BioAssay AID1159580 (chemical genetic matrix, 2015).
In all, about 5,500 compounds went through this assay and about 2,000 (36%) were called active. About 18% were inconclusive and are not listed. No stated cut-off is given here; in the data, active means normalized growth mostly below about 0.91 (no sharp cut-off); inconclusive means no clear call, values can overlap the other calls; inactive means mostly above about 0.92. Some of the results follow.

Test: chemical genetic growth profiling, strain panel (AID 1159580);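 further: tested at 20 µM; growth read once vehicle control cultures reached saturation at 30 °C; 1 = growth at the plate median or of vehicle wells; lower values mean less growth of the strain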
Settings: growth OD

Measured: normalized growth

C[C@@H]([C@H](O)c1ccccc1)N(C)C
inactive: S. cerevisiae deletion strains, locus YAL013W, strain DEP1, hits give low values 1.01 | S. cerevisiae deletion strains, locus YAL021C, strain ccr4, hits give low values 1.01 | S. cerevisiae deletion strains, locus YAL026C, strain drs2, hits give low values 1.01 | S. cerevisiae deletion strains, locus YAL030W, strain snc1, hits give low values 1.02 | S. cerevisiae deletion strains, locus YBL061C, strain skt5, hits give low values 1.01 | S. cerevisiae deletion strains, locus YBR009C, strain hhf1, hits give low values 1.01 | S. cerevisiae deletion strains, locus YBR021W, strain FUR4, hits give low values 0.983 | S. cerevisiae deletion strains, locus YBR023C, strain chs3, hits give low values 1.01 | S. cerevisiae deletion strains, locus YBR171W, strain sec66, hits give low values 1.03 | S. cerevisiae deletion strains, locus YBR229C, strain ROT2, hits give low values 1 | S. cerevisiae deletion strains, locus YBR231C, strain swc5, hits give low values 1.01 | S. cerevisiae deletion strains, locus YBR279W, strain paf1, hits give low values 1.02 | S. cerevisiae deletion strains, locus YCL011C, strain gbp2, hits give low values 1.01 | S. cerevisiae deletion strains, locus YCL016C, strain dcc1, hits give low values 1.01 | S. cerevisiae deletion strains, locus YCL029C, strain bik1, hits give low values 1 | S. cerevisiae deletion strains, locus YCL061C, strain MRC1, hits give low values 1.01 | S. cerevisiae deletion strains, locus YCL069W, strain vba3, hits give low values 1.01 | S. cerevisiae deletion strains, locus YCR088W, strain abp1, hits give low values 1.01 | S. cerevisiae deletion strains, locus YDL005C, strain med2, hits give low values 1.02 | S. cerevisiae deletion strains, locus YDL035C, strain GPR1, hits give low values 1.02 | S. cerevisiae deletion strains, locus YDL040C, strain nat1, hits give low values 1.02 | S. cerevisiae deletion strains, locus YDL074C, strain BRE1, hits give low values 0.999 | S. cerevisiae deletion strains, locus YDL101C, strain DUN1, hits give low values 1 | S. cerevisiae deletion strains, locus YDL134C, strain PPH21, hits give low values 1 | S. cerevisiae deletion strains, locus YDL185W, strain tfp1, hits give low values 1.01 | S. cerevisiae deletion strains, locus YDL192W, strain arf1, hits give low values 1.02 | S. cerevisiae deletion strains, locus YDR001C, strain nth1, hits give low values 1.01 | S. cerevisiae deletion strains, locus YDR069C, strain doa4, hits give low values 1.03 | S. cerevisiae deletion strains, locus YDR101C, strain arx1, hits give low values 0.981 | S. cerevisiae deletion strains, locus YDR137W, strain rgp1, hits give low values 0.984 | S. cerevisiae deletion strains, locus YDR150W, strain NUM1, hits give low values 1.01 | S. cerevisiae deletion strains, locus YDR159W, strain sac3, hits give low values 1.03 | S. cerevisiae deletion strains, locus YDR162C, strain NBP2, hits give low values 1.02 | S. cerevisiae deletion strains, locus YDR195W, strain ref2 1.01 | S. cerevisiae deletion strains, locus YDR297W, strain sur2, hits give low values 1.01 | S. cerevisiae deletion strains, locus YDR318W, strain mcm21, hits give low values 1.01 | S. cerevisiae deletion strains, locus YDR334W, strain swr1, hits give low values 1.02 | S. cerevisiae deletion strains, locus YDR335W, strain msn5, hits give low values 1.03 | S. cerevisiae deletion strains, locus YDR388W, hits give low values 1.01 | S. cerevisiae deletion strains, locus YDR392W, strain spt3, hits give low values 1.03 | S. cerevisiae deletion strains, locus YDR502C, strain sam2, hits give low values 1.01 | S. cerevisiae deletion strains, locus YEL003W, strain gim4, hits give low values 1.02 | S. cerevisiae deletion strains, locus YEL037C, strain rad23, hits give low values 1.01 | S. cerevisiae deletion strains, locus YEL061C, strain CIN8 (second series), hits give low values 1.01 | S. cerevisiae deletion strains, locus YEL061C, strain CIN8, hits give low values 1.01 | S. cerevisiae deletion strains, locus YER015W, strain faa2, hits give low values 1.01 | S. cerevisiae deletion strains, locus YER016W, strain bim1, hits give low values 1.02 | S. cerevisiae deletion strains, locus YER110C, hits give low values 1.01 | S. cerevisiae deletion strains, locus YER111C, strain swi4, hits give low values 1.01 | S. cerevisiae deletion strains, locus YER155C, strain BEM2 (second series), hits give low values 1.03 | S. cerevisiae deletion strains, locus YER155C, strain BEM2, hits give low values 1 | S. cerevisiae deletion strains, locus YER167W, strain BCK2, hits give low values 1.01 | S. cerevisiae deletion strains, locus YFR010W, strain ubp6, hits give low values 1.02 | S. cerevisiae deletion strains, locus YGL078C, strain dbp3, hits give low values 1.01 | S. cerevisiae deletion strains, locus YGL086W, strain mad1, hits give low values 0.997 | S. cerevisiae deletion strains, locus YGL167C, strain pmr1, hits give low values 0.956 | S. cerevisiae deletion strains, locus YGL173C, strain kem1, hits give low values 1.01 | S. cerevisiae deletion strains, locus YGL227W, strain vid30, hits give low values 1.01 | S. cerevisiae deletion strains, locus YGL240W, strain doc1, hits give low values 1.01 | S. cerevisiae deletion strains, locus YGL248W, strain PDE1, hits give low values 1 | S. cerevisiae deletion strains, locus YGL253W, strain hxk2, hits give low values 1.02 | S. cerevisiae deletion strains, locus YGR078C, strain PAC10, hits give low values 1.02 | S. cerevisiae deletion strains, locus YGR135W, strain pre9, hits give low values 1.03 | S. cerevisiae deletion strains, locus YGR252W, strain gcn5, hits give low values 1.02 | S. cerevisiae deletion strains, locus YHR013C, strain ard1, hits give low values 1.05 | S. cerevisiae deletion strains, locus YHR027C, strain rpn1, hits give low values 1.01 | S. cerevisiae deletion strains, locus YHR030C, strain SLT2, hits give low values 1.02 | S. cerevisiae deletion strains, locus YHR079C, strain IRE1 (second series), hits give low values 1.01 | S. cerevisiae deletion strains, locus YHR094C, strain hxt1, hits give low values 1.01 | S. cerevisiae deletion strains, locus YHR129C, strain ARP1, hits give low values 1.01 | S. cerevisiae deletion strains, locus YHR142W, strain chs7, hits give low values 1.01 | S. cerevisiae deletion strains, locus YHR200W, strain rpn10, hits give low values 1 | S. cerevisiae deletion strains, locus YIL066C, strain RNR3, hits give low values 1 | S. cerevisiae deletion strains, locus YIL073C, strain SPO22, hits give low values 1.05 | S. cerevisiae deletion strains, locus YIL125W, strain kgd1, hits give low values 1 | S. cerevisiae deletion strains, locus YIR030C, strain dcg1, hits give low values 1.01 | S. cerevisiae deletion strains, locus YJL092W, strain hpr5, hits give low values 1.01 | S. cerevisiae deletion strains, locus YJL095W, strain BCK1 (second series), hits give low values 1.02 | S. cerevisiae deletion strains, locus YJL095W, strain BCK1, hits give low values 0.996 | S. cerevisiae deletion strains, locus YJL115W, strain asf1, hits give low values 1.02 | S. cerevisiae deletion strains, locus YJL129C, strain trk1, hits give low values 1.03 | S. cerevisiae deletion strains, locus YJL134W, strain LCB3, hits give low values 1.01 | S. cerevisiae deletion strains, locus YJL154C, strain vps35, hits give low values 1.02 | S. cerevisiae deletion strains, locus YJL164C, strain tpk1, hits give low values 1.02 | S. cerevisiae deletion strains, locus YJL166W, strain qcr8, hits give low values 1.02 | S. cerevisiae deletion strains, locus YJL168C, strain set2, hits give low values 1 | S. cerevisiae deletion strains, locus YJL187C, strain SWE1 (second series), hits give low values 0.993 | S. cerevisiae deletion strains, locus YJL187C, strain SWE1, hits give low values 1.02 | S. cerevisiae deletion strains, locus YJR043C, strain POL32, hits give low values 1.01 | S. cerevisiae deletion strains, locus YJR075W, strain HOC1, hits give low values 1 | S. cerevisiae deletion strains, locus YKL009W, strain mrt4, hits give low values 1.02 | S. cerevisiae deletion strains, locus YKL068W, hits give low values 1 | S. cerevisiae deletion strains, locus YKL085W, strain MDH1 (second series), hits give low values 1.02 | S. cerevisiae deletion strains, locus YKL085W, strain MDH1, hits give low values 1.02 | S. cerevisiae deletion strains, locus YKL160W, strain elf1, hits give low values 1.01 | S. cerevisiae deletion strains, locus YKL190W, strain CNB1, hits give low values 1.02 | S. cerevisiae deletion strains, locus YKR001C, strain vps1, hits give low values 1 | S. cerevisiae deletion strains, locus YKR026C, strain gcn3, hits give low values 1.01 | S. cerevisiae deletion strains, locus YKR091W, strain srl3, hits give low values 1.01 | S. cerevisiae deletion strains, locus YLL001W, strain dnm1, hits give low values 1.01 | S. cerevisiae deletion strains, locus YLL026W, hits give low values 1.01 | S. cerevisiae deletion strains, locus YLL041C, strain sdh2, hits give low values 1.02 | S. cerevisiae deletion strains, locus YLR027C, strain aat2, hits give low values 1.01 | S. cerevisiae deletion strains, locus YLR039C, strain RIC1, hits give low values 1.03 | S. cerevisiae deletion strains, locus YLR058C, strain SHM2, hits give low values 1.01 | S. cerevisiae deletion strains, locus YLR102C, strain apc9, hits give low values 1 | S. cerevisiae deletion strains, locus YLR221C, strain rsa3, hits give low values 1.01 | S. cerevisiae deletion strains, locus YLR258W, strain gsy2, hits give low values 1.01 | S. cerevisiae deletion strains, locus YLR262C, strain YPT6 (second series), hits give low values 1 | S. cerevisiae deletion strains, locus YLR262C, strain YPT6, hits give low values 1 | S. cerevisiae deletion strains, locus YLR268W, strain sec22, hits give low values 1.01 | S. cerevisiae deletion strains, locus YLR320W, strain mms22, hits give low values 1.02 | S. cerevisiae deletion strains, locus YLR330W, strain CHS5, hits give low values 1.01 | S. cerevisiae deletion strains, locus YLR342W, strain FKS1 (second series), hits give low values 1.03 | S. cerevisiae deletion strains, locus YLR342W, strain FKS1, hits give low values 1.02 | S. cerevisiae deletion strains, locus YLR357W, strain rsc2, hits give low values 1.04 | S. cerevisiae deletion strains, locus YLR370C, strain arc18, hits give low values 1.01 | S. cerevisiae deletion strains, locus YLR371W, strain rom2, hits give low values 1 | S. cerevisiae deletion strains, locus YLR384C, strain iki3, hits give low values 1.02 | S. cerevisiae deletion strains, locus YLR418C, strain cdc73, hits give low values 1.04 | S. cerevisiae deletion strains, locus YML016C, strain PPZ1, hits give low values 1.01 | S. cerevisiae deletion strains, locus YML032C, strain rad52, hits give low values 1 | S. cerevisiae deletion strains, locus YML120C, strain ndi1, hits give low values 1.02 | S. cerevisiae deletion strains, locus YML124C, strain tub3, hits give low values 1.01 | S. cerevisiae deletion strains, locus YMR058W, strain fet3, hits give low values 1.02 | S. cerevisiae deletion strains, locus YMR078C, strain ctf18, hits give low values 1.01 | S. cerevisiae deletion strains, locus YMR125W, strain sto1, hits give low values 1.02 | S. cerevisiae deletion strains, locus YMR129W, hits give low values 1.02 | S. cerevisiae deletion strains, locus YMR205C, strain PFK2, hits give low values 1.02 | S. cerevisiae deletion strains, locus YMR223W, strain ubp8, hits give low values 1.04 | S. cerevisiae deletion strains, locus YMR231W, strain pep5, hits give low values 1.01 | S. cerevisiae deletion strains, locus YMR307W, strain GAS1, hits give low values 1.02 | S. cerevisiae deletion strains, locus YNL067W, strain RPL9B, hits give low values 0.999 | S. cerevisiae deletion strains, locus YNL071W, strain lat1, hits give low values 1.01 | S. cerevisiae deletion strains, locus YNL153C, strain GIM3, hits give low values 0.985 | S. cerevisiae deletion strains, locus YNL209W, strain ssb2, hits give low values 1.02 | S. cerevisiae deletion strains, locus YNL233W, strain BNI4, hits give low values 0.982 | S. cerevisiae deletion strains, locus YNL248C, strain rpa49, hits give low values 1 | S. cerevisiae deletion strains, locus YNL250W, strain rad50, hits give low values 1.05 | S. cerevisiae deletion strains, locus YNL271C, strain bni1, hits give low values 1.01 | S. cerevisiae deletion strains, locus YNL298W, strain CLA4, hits give low values 1.02 | S. cerevisiae deletion strains, locus YNL307C, strain MCK1, hits give low values 1.01 | S. cerevisiae deletion strains, locus YNL322C, strain KRE1 (second series), hits give low values 1 | S. cerevisiae deletion strains, locus YNR049C, strain mso1, hits give low values 1.01 | S. cerevisiae deletion strains, locus YNR052C, strain pop2, hits give low values 1 | S. cerevisiae deletion strains, locus YOL006C, strain TOP1, hits give low values 1 | S. cerevisiae deletion strains, locus YOL012C, strain htz1 0.634 | S. cerevisiae deletion strains, locus YOL147C, strain pex11, hits give low values 1.01 | S. cerevisiae deletion strains, locus YOR001W, strain rrp6, hits give low values 1.01 | S. cerevisiae deletion strains, locus YOR061W, strain CKA2, hits give low values 1.01 | S. cerevisiae deletion strains, locus YOR069W, strain VPS5, hits give low values 1 | S. cerevisiae deletion strains, locus YOR070C, strain gyp1, hits give low values 1.02 | S. cerevisiae deletion strains, locus YOR080W, strain dia2, hits give low values 1.03 | S. cerevisiae deletion strains, locus YOR083W, strain WHI5, hits give low values 1.02 | S. cerevisiae deletion strains, locus YOR106W, strain vam3, hits give low values 1.01 | S. cerevisiae deletion strains, locus YOR136W, strain idh2, hits give low values 1 | S. cerevisiae deletion strains, locus YOR144C, strain elg1, hits give low values 1.01 | S. cerevisiae deletion strains, locus YOR184W, strain ser1, hits give low values 1.01 | S. cerevisiae deletion strains, locus YOR265W, strain rbl2, hits give low values 1.02 | S. cerevisiae deletion strains, locus YOR270C, strain vph1, hits give low values 1.03 | S. cerevisiae deletion strains, locus YOR290C, strain snf2, hits give low values 1.01 | S. cerevisiae deletion strains, locus YOR316C, strain cot1, hits give low values 1.01 | S. cerevisiae deletion strains, locus YPL051W, strain arl3, hits give low values 1.01 | S. cerevisiae deletion strains, locus YPL078C, strain atp4, hits give low values 1.02 | S. cerevisiae deletion strains, locus YPL106C, strain sse1, hits give low values 1.03 | S. cerevisiae deletion strains, locus YPL240C, strain hsp82, hits give low values 1.02 | S. cerevisiae deletion strains, locus YPR119W, strain clb2, hits give low values 1.01 | S. cerevisiae deletion strains, locus YPR141C, strain kar3, hits give low values 1 | S. cerevisiae deletion strains, locus YPR163C, strain tif3, hits give low values 1.01 | S. cerevisiae deletion strains, locus YPR167C, strain met16, hits give low values 1 | S. cerevisiae deletion strains, strain wtn01, hits give low values 1.01 | S. cerevisiae strains, strain wild type, hits give low values 1.01
